The results in this text go back to PubChem BioAssay.

Calls of active or inactive are those of the source.

Experiment [1] concerns the target Albumin (Bos taurus) (UniProt P02769). As to the kind of experiment: compounds binding labelled BSA control protein – biochemical, small-molecule microarray, Alexa647 label, 635/667 nm fluorescence, artefact control for SMM control protein annotation, profiling panel (AID 1118).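 Note: score merges 667 nm emission intensity and signal-to-noise per printed compound spot.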 Conditions: BSA-A647 binding, fluorescence 635 nm, higher = more signal.
Experiment [2] can be described thus: probe aXIP binding to arrayed compounds – biochemical, NeuroSMM set, 635/667 nm fluorescence, primary screen (AID 1119).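 Note: probe is the protein aXip251-270 applied at 1 µg/mL to compound-printed slides; binding of probe to printed compounds measured as 667 nm fluorescence plus signal to noise.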 Conditions: small-molecule microarray, higher = more signal, called active from +8 up or from −8 down.
The nature of experiment [3]: probe aNOTCH3 binding on compound microarray – biochemical, small-molecule microarray, 635/667 nm fluorescence, primary screen (AID 1120).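 Note: probe is a biotin-tagged antibody raised against NOTCH3 rather than NOTCH3 protein; score merges spot fluorescence near 667 nm with spot signal to noise.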 Conditions: higher = more signal.
A short description of experiment [4]: probe aNOTCH2 binding on compound microarray – biochemical, small-molecule microarray, 635/667 nm fluorescence, primary screen (AID 1121).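 Note: score merges feature fluorescence read at 667 nm with its signal to noise.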 The settings on record: higher = more signal.
Experiment [5] concerns the target Carbonic anhydrase 2 (Homo sapiens) (UniProt P00918). As to the kind of experiment: compounds binding carbonic anhydrase 2 – biochemical, small-molecule microarray, Alexa647-labelled CAII, profiling panel (AID 1122). The settings on record: CAII-A647 binding fluorescence, higher = more signal.
Experiment [6] in a line: COS7 lysate on small-molecule microarray, probe aHis, 635 nm (AID 1123).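 Note: z-score combines 667nm fluorescence intensity with signal-to-noise per printed compound spot.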 The settings on record: COS7 cell lysate, fluorescence, higher = more signal.
Experiment [7] in a line: probe aLAP1 signal on lysate-treated microarray – cell lysate, small-molecule microarray, COS7 lysate, primary screen (AID 1124).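 Note: lysate comes from COS7 cells expressing LAP1 and is applied at 0.3 µg/mL; score merges spot fluorescence near 667 nm with signal-to-noise over triplicate slides.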 The settings on record: probe aLAP1, fluorescence, higher = more signal.
Experiment [8] has as its system Sam68 (KHDRBS1). As to the kind of experiment: compounds binding KHDRBS1 protein – biochemical, small-molecule microarray, 635 nm fluorescence, primary screen (AID 1125).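 Note: score merges 667 nm channel intensity with signal to noise over triplicate slides.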 The settings on record: higher = more signal.
The test system of experiment [9] is Chordin-like protein 2 (CHRDL2). Kind of experiment: compounds binding chordin-like 2 – biochemical, small-molecule microarray, 635 nm fluorescence, primary screen (AID 1126).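 Note: printed compound slides probed with Chrdl2 protein at 4 µg/mL for 1 h at 4 C; score merges 667 nm emission intensity with signal to noise over three replicate slides.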 Conditions: fluorescence 635 nm, higher = more signal.
The target in experiment [10] is Concanavalin-A (Canavalia ensiformis) (UniProt P02866). Kind of experiment: compounds binding concanavalin A lectin – biochemical, small-molecule microarray, Alexa647 label, 635 nm, artefact control for SMM control protein annotation, primary screen (AID 1127).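 Note: z combines 667 nm emission intensity with signal-to-noise across three replicate slides.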 Conditions: ConA-A647 binding fluorescence, higher = more signal.
Concanavalin-A (Canavalia ensiformis), sequence (P02866 whole entry, looked up): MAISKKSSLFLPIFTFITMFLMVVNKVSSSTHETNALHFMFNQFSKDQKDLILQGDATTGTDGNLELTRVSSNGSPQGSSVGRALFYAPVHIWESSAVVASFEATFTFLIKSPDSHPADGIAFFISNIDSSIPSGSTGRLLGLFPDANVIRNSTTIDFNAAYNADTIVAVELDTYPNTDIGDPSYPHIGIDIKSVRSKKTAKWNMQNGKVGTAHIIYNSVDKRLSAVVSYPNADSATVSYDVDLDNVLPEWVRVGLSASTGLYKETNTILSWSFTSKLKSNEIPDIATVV
A short description of experiment [11]: compounds binding Alexa647 anti-His antibody – biochemical, small-molecule microarray, 635 nm fluorescence, artefact control for SMM control protein annotation, primary screen (AID 1128).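 Note: score merges feature fluorescence with signal-to-noise for each printed compound spot.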 Conditions: higher = more signal.
The test system of experiment [12] is Human papillomavirus type 1a E7 protein (residues 1-88). Kind of experiment: HPV1a E7 small-molecule binders, primary screen, biochemical, small-molecule microarray, residues 1-88, 635 nm (AID 1129). Conditions: small-molecule microarray binding, fluorescence 635 nm; higher = more signal.
Experiment [13] has as its target Focal adhesion kinase 1 (Homo sapiens) (UniProt Q05397). As to the kind of experiment: PTK2 protein binding on printed compound slides – biochemical, small-molecule microarray, 635/667 nm fluorescence, BSA, DTT, primary screen (AID 1130).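 Note: composite of spot emission at 667 nm and signal to noise over triplicate slides.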 Conditions: 635 nm fluorescence, higher = more signal.
Experiment [14] concerns Fibrinogen (Alexa647-labelled). Kind of experiment: Alexa647-fibrinogen binding to printed small molecules – biochemical, small-molecule microarray, 635/667 nm fluorescence, artefact control for SMM control-protein annotation, profiling panel (AID 1131).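 Note: z-score merges 667 nm fluorescence with per-spot signal-to-noise over triplicate slides.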 The settings on record: fibrinogen-A647 binding fluorescence, higher = more signal.
Experiment [15] addresses Follistatin (Homo sapiens) (UniProt P19883). Kind of experiment: FST protein binding to printed compounds – biochemical, small-molecule microarray, 635/667 nm fluorescence, primary screen (AID 1132). The settings on record: 635 nm fluorescence, higher = more signal.
Experiment [16] deals with Fibroblast growth factor 2 (Homo sapiens) (UniProt P09038). As to the kind of experiment: basic fibroblast growth factor binding to printed compounds – biochemical, small-molecule microarray, 635/667 nm fluorescence, primary screen (AID 1133). Conditions: FGF2, fluorescence 635/667, higher = more signal.
Fibroblast growth factor 2 (Homo sapiens), sequence (P09038 whole entry, looked up): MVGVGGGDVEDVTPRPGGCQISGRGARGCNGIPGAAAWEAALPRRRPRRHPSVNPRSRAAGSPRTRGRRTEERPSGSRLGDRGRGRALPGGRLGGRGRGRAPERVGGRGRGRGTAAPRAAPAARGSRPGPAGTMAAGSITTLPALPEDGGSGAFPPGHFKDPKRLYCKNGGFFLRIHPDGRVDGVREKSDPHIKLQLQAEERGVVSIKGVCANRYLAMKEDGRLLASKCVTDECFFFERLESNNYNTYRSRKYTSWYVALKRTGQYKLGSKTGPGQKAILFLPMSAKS
Experiment [17] can be described thus: JC-1 mitochondrial potential readout, lung cancer cells – cell-based, A549, JC-1 fluorescence, basal, 24 h, 100 nL, profiling panel (AID 1138).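 Note: A549 lung adenocarcinoma cells under basal conditions with no added stimulus; test concentration not given here.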 The settings on record: higher = more signal.
Experiment [18] has as its system Lefty1. Kind of experiment: Lefty1 protein binding to printed compounds – biochemical, small-molecule microarray, 635/667 nm fluorescence, primary screen (AID 1139). Conditions: fluorescence 635/667, higher = more signal.
The test system of experiment [19] is wheat germ agglutinin (Triticum aestivum), Alexa647-labelled. Kind of experiment: Alexa647-WGA lectin binding to printed small molecules – biochemical, small-molecule microarray, 635/667 nm fluorescence, artefact control for SMM control-protein annotation, profiling panel (AID 1140).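 Note: score merges 667 nm feature emission with signal to noise over triplicate slides.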 The settings on record: WGA-A647 binding, 635 nm fluorescence, higher = more signal.

Experiment [20] addresses Luciferin 4-monooxygenase (Photinus pyralis) (UniProt P08659). As to the kind of experiment: inhibition of purified Photinus pyralis luciferase – biochemical, luminescence, purified enzyme, 2006 set, primary screen (AID 1141).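 Note: cell-free assay with purified firefly luciferase at 100 ng per well in PBS; test concentration not given here.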 The settings on record: purified firefly luciferase, SteadyGlo luminescence, 30 min; higher = more signal, called active from +8 up or from −8 down.

Follistatin (Homo sapiens), sequence (P19883 whole entry, looked up): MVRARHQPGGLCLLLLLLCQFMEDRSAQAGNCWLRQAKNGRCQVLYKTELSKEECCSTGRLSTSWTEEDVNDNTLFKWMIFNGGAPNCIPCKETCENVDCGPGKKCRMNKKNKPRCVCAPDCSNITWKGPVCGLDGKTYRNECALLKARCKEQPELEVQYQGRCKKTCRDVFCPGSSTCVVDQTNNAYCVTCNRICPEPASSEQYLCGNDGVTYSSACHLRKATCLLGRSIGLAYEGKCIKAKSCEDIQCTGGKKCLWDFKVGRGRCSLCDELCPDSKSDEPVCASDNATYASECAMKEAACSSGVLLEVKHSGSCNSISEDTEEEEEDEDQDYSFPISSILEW
Focal adhesion kinase 1 (Homo sapiens), sequence (Q05397 whole entry, looked up): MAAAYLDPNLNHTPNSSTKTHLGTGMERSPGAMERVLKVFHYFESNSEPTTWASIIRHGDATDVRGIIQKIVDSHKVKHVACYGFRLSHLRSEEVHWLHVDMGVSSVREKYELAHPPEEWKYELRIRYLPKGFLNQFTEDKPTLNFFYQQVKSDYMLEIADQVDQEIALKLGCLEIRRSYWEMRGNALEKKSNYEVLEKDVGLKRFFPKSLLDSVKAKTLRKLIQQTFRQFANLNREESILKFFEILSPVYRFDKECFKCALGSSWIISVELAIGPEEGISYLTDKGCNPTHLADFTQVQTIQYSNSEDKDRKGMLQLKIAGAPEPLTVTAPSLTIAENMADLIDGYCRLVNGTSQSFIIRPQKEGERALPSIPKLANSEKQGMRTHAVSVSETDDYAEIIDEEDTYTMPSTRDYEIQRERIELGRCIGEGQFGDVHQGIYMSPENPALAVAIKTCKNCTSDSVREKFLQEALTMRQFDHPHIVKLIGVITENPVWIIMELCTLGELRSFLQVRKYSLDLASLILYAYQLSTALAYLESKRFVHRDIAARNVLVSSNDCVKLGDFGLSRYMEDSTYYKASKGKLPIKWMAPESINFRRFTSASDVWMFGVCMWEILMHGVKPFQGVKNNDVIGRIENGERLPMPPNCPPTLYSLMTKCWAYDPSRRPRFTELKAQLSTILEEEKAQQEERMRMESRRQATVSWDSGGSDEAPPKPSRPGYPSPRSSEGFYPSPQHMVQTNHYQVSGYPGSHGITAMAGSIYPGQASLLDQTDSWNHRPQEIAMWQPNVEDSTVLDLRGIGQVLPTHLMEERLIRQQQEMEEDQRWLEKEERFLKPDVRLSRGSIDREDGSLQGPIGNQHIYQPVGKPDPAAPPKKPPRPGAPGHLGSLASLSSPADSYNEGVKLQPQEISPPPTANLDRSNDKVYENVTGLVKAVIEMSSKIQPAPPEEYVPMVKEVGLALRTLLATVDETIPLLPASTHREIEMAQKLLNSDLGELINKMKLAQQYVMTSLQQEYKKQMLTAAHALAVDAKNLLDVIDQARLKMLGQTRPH
Luciferin 4-monooxygenase (Photinus pyralis), sequence (P08659 whole entry, looked up): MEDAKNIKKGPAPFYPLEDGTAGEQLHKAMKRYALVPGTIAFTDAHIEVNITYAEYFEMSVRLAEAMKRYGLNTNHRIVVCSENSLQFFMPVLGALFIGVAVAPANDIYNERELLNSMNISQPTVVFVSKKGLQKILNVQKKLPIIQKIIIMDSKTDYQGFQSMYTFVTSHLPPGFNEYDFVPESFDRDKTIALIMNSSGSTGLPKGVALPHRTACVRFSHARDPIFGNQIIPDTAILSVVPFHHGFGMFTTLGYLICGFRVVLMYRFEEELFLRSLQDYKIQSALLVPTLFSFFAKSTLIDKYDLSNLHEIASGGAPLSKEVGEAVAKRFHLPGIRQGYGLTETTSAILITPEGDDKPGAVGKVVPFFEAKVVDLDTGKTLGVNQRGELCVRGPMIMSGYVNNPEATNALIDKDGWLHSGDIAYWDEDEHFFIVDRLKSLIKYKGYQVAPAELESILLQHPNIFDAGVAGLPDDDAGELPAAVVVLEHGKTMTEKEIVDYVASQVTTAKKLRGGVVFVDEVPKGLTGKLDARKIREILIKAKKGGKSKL
Albumin (Bos taurus), sequence (P02769 whole entry, looked up): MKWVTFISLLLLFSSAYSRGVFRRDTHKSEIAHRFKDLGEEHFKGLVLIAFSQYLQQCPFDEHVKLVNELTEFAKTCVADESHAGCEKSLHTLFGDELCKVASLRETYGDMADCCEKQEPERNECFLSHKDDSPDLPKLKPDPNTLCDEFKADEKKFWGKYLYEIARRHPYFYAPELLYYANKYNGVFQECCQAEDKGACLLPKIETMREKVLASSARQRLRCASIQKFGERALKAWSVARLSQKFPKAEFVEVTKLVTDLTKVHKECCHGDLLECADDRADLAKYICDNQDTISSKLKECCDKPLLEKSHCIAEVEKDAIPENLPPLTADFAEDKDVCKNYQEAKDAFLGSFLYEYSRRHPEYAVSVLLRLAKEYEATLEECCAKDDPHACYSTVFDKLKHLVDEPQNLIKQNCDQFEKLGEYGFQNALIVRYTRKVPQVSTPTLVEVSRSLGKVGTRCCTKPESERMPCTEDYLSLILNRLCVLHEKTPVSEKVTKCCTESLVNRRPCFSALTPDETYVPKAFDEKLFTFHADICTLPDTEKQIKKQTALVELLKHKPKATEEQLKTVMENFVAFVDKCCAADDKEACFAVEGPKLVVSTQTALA

`COC(=O)CC=C[C@@H](C)[C@@H](C=NO[C@@H](C)c1cc(-c2c(C)cc(C)cc2C)no1)OC`: the composite z-score in [1] is -0.387; in experiment [3] it was -0.161; in experiment [4] it was -0.156; in experiment [5] it was -0.604; in experiment [6], -0.556; in experiment [7], -0.52. Moreover, the composite z-score in experiment [8] is -1.32; in experiment [9], -1.36; in experiment [10], -0.627; in [11] it was 0.525; in experiment [12], -1.06; in experiment [13], -0.688. The composite z-score in [14] was -1.47; in experiment [15], -0.732; in [16], -1.35; in experiment [18] it was -1.43; in experiment [19], -1.03. In addition, the composite Z-score in [2] was -0.483 (inactive). Besides, the z-score was -0.542 in experiment [17] and 0.973 (inactive) in experiment [20].

`C=CCC(OC(C)=O)[C@@H]1[C@@H](N(Cc2cc3ccccc3o2)C(=O)Cc2ccc(F)cc2)c2cc(OCCCO)ccc2N1C(=O)Cc1ccc(OC)cc1` (stereo not given in full): the composite z-score in experiment [1] is 0.323; in [3], -0.0932; in experiment [4] it was -0.178; in experiment [5], -0.446; in experiment [6], -0.372; in experiment [7] it was -0.374. The composite z-score is -0.243 in experiment [8]; 0.448 in experiment [9]; -0.437 in [10]; -0.419 in experiment [11]; -1.14 in experiment [12]; -0.0602 in experiment [13]. Further, the composite z-score in experiment [14] is 0.0188; in experiment [15], 0.354; in experiment [16], -0.271; in [18] it was 0.158; in experiment [19] it was 0.0264. Also, the composite Z-score in experiment [2] is -0.353 (inactive). The z-score was 0.919 in experiment [17] and -0.188 (inactive) in experiment [20].

`CCOC(=O)[C@H](CC(C)C)NC(=O)CCC1CC(OC(=O)NCCc2ccc(F)cc2)CC2(CCCC(COC(=O)NCc3ccccc3)O2)O1` (stereo not given in full): the composite z-score was 0.173 in [1]; 0.257 in [3]; -0.131 in experiment [4]; 0.274 in experiment [5]; 1.27 in experiment [6]; 0.362 in [7]. The composite z-score in experiment [8] came to 1.14; in experiment [9], 0.623; in experiment [10] it was 0.754; in experiment [11], 0.49; in experiment [12], 1.17; in experiment [13], 0.212. Also, the composite z-score in experiment [14] was 0.538; in experiment [15], 0.693; in experiment [16], 0.936; in [18], 1.04; in experiment [19], 0.422. Further, in experiment [2], the composite Z-score is -0.0657 (inactive). Also, the z-score in experiment [17] is -0.692; in [20] it was 0.629 (inactive).

For `COC(=O)[C@@]1(Cc2ccc(OC)cc2)[C@H]2c3cc(C(=O)N4CCCC4)n(Cc4cc(F)c(F)c(F)c4)c3C[C@H]2CN1C(=O)c1ccccc1`, the composite z-score was determined as 1.04 in experiment [1]; 1.69 in [3]; 0.882 in [4]; 0.765 in experiment [5]; 3.06 in experiment [6]; 1 in [7]. Moreover, the composite z-score in experiment [8] was 1.3; in experiment [9], -0.593; in experiment [10] it was 1.21; in experiment [11], 2.21; in experiment [12] it was 1.26; in [13] it was 0.59. The composite z-score in [14] is 1.02; in experiment [15], 1.19; in experiment [16] it was -0.149; in [18], -0.551; in [19], 1.31. Besides, the composite Z-score in experiment [2] is 0.188 (inactive). The z-score in experiment [17] was 0.649; in [20], 1.95 (inactive).

As to `CCOC(=O)C1=CC[C@H]2C(=O)N(CC)C(=O)[C@@H]12`, the composite z-score in [1] was 0.343; in experiment [3], 0.0242; in experiment [4], -0.0866; in experiment [5] it was 0.522; in experiment [6], 1.01; in experiment [7] it was 0.111. The composite z-score in [8] is 1.09; in experiment [9] it was 0.363; in experiment [10], 0.65; in experiment [11], 0.299; in experiment [12] it was 0.775; in [13], -0.0436. Further, the composite z-score was 0.775 in experiment [14]; 0.269 in experiment [15]; 0.218 in experiment [16]; 0.443 in [18]; 0.433 in experiment [19]. Besides, the composite Z-score in [2] was 0.806 (inactive). Further, the z-score was -1.1 in experiment [17] and 1.69 (inactive) in experiment [20].

Regarding `C=CC[C@@H]1C=C[C@H](ON=Cc2ccc(C(=O)N3[C@H](c4ccc(C)cc4)[C@@H](C)CC[C@H]3C(=O)OC)cc2)[C@@H](CO)O1`, the composite z-score in [1] is 0.36; in experiment [3], -0.0971; in experiment [4] it was -0.132; in experiment [5], -0.0234; in [6] it was 0.556; in experiment [7], 0.116. Besides, the composite z-score was 0.632 in experiment [8]; 0.714 in experiment [9]; -0.404 in experiment [10]; -0.672 in experiment [11]; 0.973 in experiment [12]; 0.181 in experiment [13]. Further, the composite z-score in experiment [14] was 0.302; in [15] it was 0.333; in experiment [16] it was 0.646; in experiment [18], 0.387; in experiment [19], 0.0608. The composite Z-score in experiment [2] was 0.0811 (inactive). The z-score was -0.154 in experiment [17] and 1.27 (inactive) in [20].
